We go through eight compounds from PubChem BioAssay (NCI).

Among the test systems are HCT-15 colon; HT29 colon; SNB-75 CNS; SNB-19 CNS; U251 CNS; PC-3 prostate; SK-MEL-5 melanoma; UACC-62 melanoma; LOX IMVI melanoma; SK-MEL-28 melanoma; SK-MEL-2 melanoma; EKVX NSCLC; SN12C renal; UO-31 renal; TK-10 renal; ACHN renal; CAKI-1 renal; A498 renal; CCRF-CEM leukemia.
What all share (assay): NCI-60 one-dose screen, 48 h (100 = growth as untreated, 0 = no growth, -100 = all killed)
What all share (details): 10 µM unless noted

Molecules are shown by their SMILES. The panel holds about 83,000 compounds, 20% with a hit somewhere; the sample as a whole holds those more often.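 Note: values are percent growth. 100 is the growth of untreated cells, values between 100 and 0 indicate rising inhibition; between -100 and 0 indicates cell death.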 Values without a mark were called inactive. Active and inactive are the calls of the source. Rule for the calls: active = growth percent below 10; inactive = the rest.

As to `O=C1c2ccccc2CCC12OC2c1cn(-c2ccccc2)nc1-c1ccc(Cl)cc1` (configuration not stated), the growth is 41.4% with HCT-15 colon; 102% in the assay with HT29 colon; 90.9% with SNB-75 CNS; 91.9% with SNB-19 CNS; 64.8% in the assay on U251 CNS; 83.6% in the assay on PC-3 prostate. For the same compound, the growth with SK-MEL-5 melanoma was 83.1%; in the assay on UACC-62 melanoma it was 63.8%; with LOX IMVI melanoma, 81.6%; in the assay with SK-MEL-28 melanoma, 100%; in the assay on SK-MEL-2 melanoma it was 112%; in the assay on EKVX NSCLC, 96.7%. Also, the growth in the assay with SN12C renal is 101%; in the assay with UO-31 renal, 88.6%; with TK-10 renal it was 113%; in the assay on ACHN renal, 98.8%; in the assay with CAKI-1 renal, 74.3%; with A498 renal it was 91.9%. Also, the growth in the assay on CCRF-CEM leukemia is 86.3%.

With `O=C(/C=C/c1c(-c2ccc(Cl)cc2)nn(-c2ccccc2)c1C(F)(F)F)c1ccc(Cl)cc1`, the growth is 77.7% in the assay with HCT-15 colon; 89.9% with HT29 colon; 86.1% with SNB-75 CNS; 96.1% with SNB-19 CNS; 86.3% with U251 CNS; 92.2% in the assay with PC-3 prostate. The growth in the assay with SK-MEL-5 melanoma is 85.3%; with UACC-62 melanoma, 82.5%; with LOX IMVI melanoma it was 75%; in the assay with SK-MEL-28 melanoma, 103%; in the assay on SK-MEL-2 melanoma, 89%; in the assay on EKVX NSCLC, 94.8%. For the same compound, the growth with SN12C renal was 88.1%; with UO-31 renal, 74.1%; with TK-10 renal it was 118%; in the assay with ACHN renal, 90.7%; in the assay with CAKI-1 renal, 90%; in the assay on A498 renal it was 87.6%. Besides, in the assay on CCRF-CEM leukemia, the growth was 85.6%.

For the compound `CC(C)c1ccc(Nc2ccc3c(OCCCN4CCN(C)CC4)cccc3n2)cc1`, the growth was -35.9% (active) in the assay on HCT-15 colon; -50.3% (active) in the assay on HT29 colon; 68.9% with SNB-75 CNS; 63.7% in the assay on SNB-19 CNS; 23.9% in the assay with U251 CNS; 62.9% in the assay on PC-3 prostate. The growth was 58.3% in the assay with SK-MEL-5 melanoma; 1.02% (active) in the assay with UACC-62 melanoma; -70.7% (active) in the assay on LOX IMVI melanoma; 13.7% with SK-MEL-28 melanoma; 105% in the assay with SK-MEL-2 melanoma; 80.7% in the assay on EKVX NSCLC. The growth with SN12C renal was 91.3%; with UO-31 renal, 71.5%; with TK-10 renal, 91%; with ACHN renal, 80.4%; in the assay with CAKI-1 renal, 64.4%; in the assay on A498 renal it was 77.8%. Besides, the growth with CCRF-CEM leukemia is 30%.

As to `CCNc1nc2ccc(Nc3ccnc4cc(Cl)ccc34)cc2[nH]1`, the growth with HCT-15 colon is 89.8%; in the assay on HT29 colon, 51.1%; in the assay with SNB-75 CNS, 87.3%; with SNB-19 CNS, 84.8%; in the assay with U251 CNS, 75.2%; with PC-3 prostate it was 63.9%. Moreover, the growth in the assay with SK-MEL-5 melanoma was 82.6%; in the assay with UACC-62 melanoma, 92.5%; with LOX IMVI melanoma, 70.6%; with SK-MEL-28 melanoma it was 99.5%; in the assay on SK-MEL-2 melanoma it was 103%; in the assay with EKVX NSCLC, 89.9%. The growth was 75.3% in the assay on SN12C renal; 84.9% with UO-31 renal; 99.4% with TK-10 renal; 103% with ACHN renal; 98.9% in the assay on CAKI-1 renal; 89.5% with A498 renal. The growth with CCRF-CEM leukemia is 42.8%.

Turning to `CCCCC/C=C/C(C)=C/C1CC(C)C/C=C/CCC(O)C(OC(N)=O)CCC(C)CC(O)C(C)C(=O)O1` (configuration not stated), the growth in the assay with HCT-15 colon is 89.8%; in the assay on HT29 colon it was 96.9%; with SNB-75 CNS it was 98.9%; in the assay with SNB-19 CNS, 183%; in the assay with U251 CNS, 82.1%; in the assay with PC-3 prostate, 73.7%. The growth was 61.4% in the assay on SK-MEL-5 melanoma; 82% in the assay with UACC-62 melanoma; 73.9% with LOX IMVI melanoma; 85.7% in the assay on SK-MEL-28 melanoma; 92.6% in the assay with SK-MEL-2 melanoma; 91.9% with EKVX NSCLC. Further, the growth in the assay with SN12C renal was 97.2%; in the assay on UO-31 renal, 64.3%; in the assay with TK-10 renal it was 100%; in the assay with ACHN renal, 73.1%; with CAKI-1 renal it was 78.9%; in the assay on A498 renal, 71.7%.

`COC(=O)C(CC=O)C(=O)C(=O)Nc1cccc(C(F)(F)F)c1` (configuration not stated): the growth in the assay on HCT-15 colon was 108%; with HT29 colon, 99.1%; in the assay on SNB-75 CNS, 92.8%; in the assay on SNB-19 CNS it was 102%; in the assay with U251 CNS it was 79.2%; in the assay with PC-3 prostate it was 95.7%. The growth in the assay on SK-MEL-5 melanoma is 99.9%; in the assay on UACC-62 melanoma, 89.7%; in the assay with LOX IMVI melanoma, 85.9%; with SK-MEL-28 melanoma, 120%; in the assay with SK-MEL-2 melanoma it was 109%; in the assay on EKVX NSCLC, 92.1%. For the same compound, the growth in the assay with SN12C renal was 92.2%; with UO-31 renal, 86.6%; in the assay on TK-10 renal, 102%; in the assay on ACHN renal, 105%; in the assay with CAKI-1 renal it was 97.7%.

Consider `COc1ccc(C(=O)CC#N)cc1`, for which the growth with HCT-15 colon was 112%; in the assay on HT29 colon, 126%; in the assay on SNB-75 CNS, 95.5%; in the assay with SNB-19 CNS, 103%; in the assay on U251 CNS it was 100%; with PC-3 prostate, 105%. Further, the growth was 97.9% in the assay with SK-MEL-5 melanoma; 105% in the assay with UACC-62 melanoma; 94.7% with LOX IMVI melanoma; 114% with SK-MEL-28 melanoma; 134% in the assay on SK-MEL-2 melanoma; 126% in the assay with EKVX NSCLC. Also, the growth in the assay on SN12C renal is 94.1%; with UO-31 renal, 105%; in the assay on TK-10 renal, 137%; in the assay with ACHN renal, 108%; with CAKI-1 renal, 127%.

As to `COc1ccc(-c2cnc3c(-c4cccc5ncccc45)cnn3c2)cc1`, the growth is 71.6% in the assay on HCT-15 colon; 43.5% in the assay on HT29 colon; -13.1% (active) in the assay on SNB-75 CNS; 5.29% (active) with SNB-19 CNS; 16.3% in the assay with U251 CNS; 50.6% in the assay on PC-3 prostate. Moreover, the growth with SK-MEL-5 melanoma was 22.3%; in the assay with UACC-62 melanoma, 54.2%; with LOX IMVI melanoma, 72.4%; with SK-MEL-28 melanoma, 58.1%; in the assay with SK-MEL-2 melanoma, 76.1%; with EKVX NSCLC, 80%. Further, the growth in the assay on SN12C renal is 37.8%; in the assay on UO-31 renal, 55.4%; in the assay on TK-10 renal, 61.7%; in the assay with ACHN renal, 7.66% (active); in the assay with CAKI-1 renal it was 32.2%; in the assay on A498 renal, 16.1%. Further, the growth in the assay on CCRF-CEM leukemia was 98.4%.
